Experimental data from PubChem BioAssay AID1159580 (chemical genetic matrix, 2015).
In all, about 5,500 compounds went through this assay and about 2,000 (36%) were called active. About 18% were inconclusive and are not listed. Some of the results follow. Unmarked numbers belong to inactive results. No stated cut-off is given here; in the data, active means normalized growth mostly below about 0.91 (no sharp cut-off); inconclusive means no clear call, values can overlap the other calls; inactive means mostly above about 0.92.

Experiment: chemical genetic growth profiling, strain panel (AID 1159580);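 further: tested at 20 µM; growth read once vehicle control cultures reached saturation at 30 °C; 1 = growth at the plate median or of vehicle wells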
Conditions: growth OD

COC(=O)/C(=C1\OC(=O)C(c2ccccc2)=C1O)c1ccccc1
normalized growth (S. cerevisiae deletion strains, locus YJL187C, strain SWE1, stronger effect = lower value): 0.98
normalized growth (S. cerevisiae deletion strains, locus YJR043C, strain POL32, stronger effect = lower value): 1.02
normalized growth (S. cerevisiae deletion strains, locus YJR066W, strain TOR1, stronger effect = lower value): 0.902
normalized growth (S. cerevisiae deletion strains, locus YKL009W, strain mrt4, stronger effect = lower value): 1.01
normalized growth (S. cerevisiae deletion strains, locus YKL068W, stronger effect = lower value): 0.965
normalized growth (S. cerevisiae deletion strains, locus YKL085W, strain MDH1 (second series), stronger effect = lower value): 0.965
normalized growth (S. cerevisiae deletion strains, locus YKL085W, strain MDH1, stronger effect = lower value): 0.965
normalized growth (S. cerevisiae deletion strains, locus YKL160W, strain elf1, stronger effect = lower value): 0.969
normalized growth (S. cerevisiae deletion strains, locus YKR001C, strain vps1, stronger effect = lower value): 1.03
normalized growth (S. cerevisiae deletion strains, locus YKR026C, strain gcn3, stronger effect = lower value): 0.935
normalized growth (S. cerevisiae deletion strains, locus YKR091W, strain srl3, stronger effect = lower value): 0.965
normalized growth (S. cerevisiae deletion strains, locus YLL001W, strain dnm1, stronger effect = lower value): 0.97
normalized growth (S. cerevisiae deletion strains, locus YLL026W, stronger effect = lower value): 0.974
normalized growth (S. cerevisiae deletion strains, locus YLL041C, strain sdh2, stronger effect = lower value): 0.956
normalized growth (S. cerevisiae deletion strains, locus YLR027C, strain aat2, stronger effect = lower value): 0.969
normalized growth (S. cerevisiae deletion strains, locus YLR039C, strain RIC1, stronger effect = lower value): 1.03
normalized growth (S. cerevisiae deletion strains, locus YLR058C, strain SHM2, stronger effect = lower value): 1.01
normalized growth (S. cerevisiae deletion strains, locus YLR102C, strain apc9, stronger effect = lower value): 0.988
normalized growth (S. cerevisiae deletion strains, locus YLR113W, strain HOG1, stronger effect = lower value): 0.827 (active)
normalized growth (S. cerevisiae deletion strains, locus YLR221C, strain rsa3, stronger effect = lower value): 0.981
normalized growth (S. cerevisiae deletion strains, locus YLR258W, strain gsy2, stronger effect = lower value): 0.985
normalized growth (S. cerevisiae deletion strains, locus YLR262C, strain YPT6 (second series), stronger effect = lower value): 0.915
normalized growth (S. cerevisiae deletion strains, locus YLR262C, strain YPT6, stronger effect = lower value): 1
normalized growth (S. cerevisiae deletion strains, locus YLR268W, strain sec22, stronger effect = lower value): 1.03
normalized growth (S. cerevisiae deletion strains, locus YLR320W, strain mms22, stronger effect = lower value): 0.981
normalized growth (S. cerevisiae deletion strains, locus YLR330W, strain CHS5, stronger effect = lower value): 0.996
normalized growth (S. cerevisiae deletion strains, locus YLR342W, strain FKS1 (second series), stronger effect = lower value): 1
normalized growth (S. cerevisiae deletion strains, locus YLR342W, strain FKS1, stronger effect = lower value): 0.976
normalized growth (S. cerevisiae deletion strains, locus YLR357W, strain rsc2, stronger effect = lower value): 1.01
normalized growth (S. cerevisiae deletion strains, locus YLR370C, strain arc18, stronger effect = lower value): 0.97
normalized growth (S. cerevisiae deletion strains, locus YLR371W, strain rom2, stronger effect = lower value): 1
normalized growth (S. cerevisiae deletion strains, locus YLR384C, strain iki3, stronger effect = lower value): 0.982
normalized growth (S. cerevisiae deletion strains, locus YLR418C, strain cdc73, stronger effect = lower value): 0.996
normalized growth (S. cerevisiae deletion strains, locus YML016C, strain PPZ1, stronger effect = lower value): 1.01
normalized growth (S. cerevisiae deletion strains, locus YML032C, strain rad52, stronger effect = lower value): 0.987
normalized growth (S. cerevisiae deletion strains, locus YML120C, strain ndi1, stronger effect = lower value): 0.985
normalized growth (S. cerevisiae deletion strains, locus YML124C, strain tub3, stronger effect = lower value): 0.993
normalized growth (S. cerevisiae deletion strains, locus YMR058W, strain fet3, stronger effect = lower value): 0.981
normalized growth (S. cerevisiae deletion strains, locus YMR078C, strain ctf18, stronger effect = lower value): 1
normalized growth (S. cerevisiae deletion strains, locus YMR125W, strain sto1, stronger effect = lower value): 0.982
normalized growth (S. cerevisiae deletion strains, locus YMR129W, stronger effect = lower value): 0.965
normalized growth (S. cerevisiae deletion strains, locus YMR205C, strain PFK2, stronger effect = lower value): 0.965
normalized growth (S. cerevisiae deletion strains, locus YMR223W, strain ubp8, stronger effect = lower value): 0.98
normalized growth (S. cerevisiae deletion strains, locus YMR231W, strain pep5, stronger effect = lower value): 0.98
normalized growth (S. cerevisiae deletion strains, locus YMR307W, strain GAS1, stronger effect = lower value): 1.1
normalized growth (S. cerevisiae deletion strains, locus YNL067W, strain RPL9B, stronger effect = lower value): 1.03
normalized growth (S. cerevisiae deletion strains, locus YNL071W, strain lat1, stronger effect = lower value): 0.98
normalized growth (S. cerevisiae deletion strains, locus YNL128W, strain TEP1, stronger effect = lower value): 1.02
normalized growth (S. cerevisiae deletion strains, locus YNL183C, strain NPR1, stronger effect = lower value): 0.899
normalized growth (S. cerevisiae deletion strains, locus YNL209W, strain ssb2, stronger effect = lower value): 0.967
normalized growth (S. cerevisiae deletion strains, locus YNL233W, strain BNI4, stronger effect = lower value): 1.02
normalized growth (S. cerevisiae deletion strains, locus YNL248C, strain rpa49, stronger effect = lower value): 0.985
normalized growth (S. cerevisiae deletion strains, locus YNL250W, strain rad50, stronger effect = lower value): 0.998
normalized growth (S. cerevisiae deletion strains, locus YNL271C, strain bni1, stronger effect = lower value): 0.986
normalized growth (S. cerevisiae deletion strains, locus YNL298W, strain CLA4, stronger effect = lower value): 0.982
normalized growth (S. cerevisiae deletion strains, locus YNL307C, strain MCK1, stronger effect = lower value): 0.988
normalized growth (S. cerevisiae deletion strains, locus YNL322C, strain KRE1 (second series), stronger effect = lower value): 0.953
normalized growth (S. cerevisiae deletion strains, locus YNR049C, strain mso1, stronger effect = lower value): 0.959
normalized growth (S. cerevisiae deletion strains, locus YNR052C, strain pop2, stronger effect = lower value): 1.01
normalized growth (S. cerevisiae deletion strains, locus YOL006C, strain TOP1, stronger effect = lower value): 1.17
normalized growth (S. cerevisiae deletion strains, locus YOL012C, strain htz1): 0.689
normalized growth (S. cerevisiae deletion strains, locus YOL147C, strain pex11, stronger effect = lower value): 0.99
normalized growth (S. cerevisiae deletion strains, locus YOR001W, strain rrp6, stronger effect = lower value): 0.974
normalized growth (S. cerevisiae deletion strains, locus YOR061W, strain CKA2, stronger effect = lower value): 0.999
normalized growth (S. cerevisiae deletion strains, locus YOR069W, strain VPS5, stronger effect = lower value): 0.995
normalized growth (S. cerevisiae deletion strains, locus YOR070C, strain gyp1, stronger effect = lower value): 0.976
normalized growth (S. cerevisiae deletion strains, locus YOR080W, strain dia2, stronger effect = lower value): 0.982
normalized growth (S. cerevisiae deletion strains, locus YOR083W, strain WHI5, stronger effect = lower value): 0.968
normalized growth (S. cerevisiae deletion strains, locus YOR106W, strain vam3, stronger effect = lower value): 1.01
normalized growth (S. cerevisiae deletion strains, locus YOR136W, strain idh2, stronger effect = lower value): 1
normalized growth (S. cerevisiae deletion strains, locus YOR144C, strain elg1, stronger effect = lower value): 0.984
normalized growth (S. cerevisiae deletion strains, locus YOR184W, strain ser1, stronger effect = lower value): 1.01
normalized growth (S. cerevisiae deletion strains, locus YOR231W, strain MKK1, stronger effect = lower value): 0.903
normalized growth (S. cerevisiae deletion strains, locus YOR265W, strain rbl2, stronger effect = lower value): 0.961
normalized growth (S. cerevisiae deletion strains, locus YOR270C, strain vph1, stronger effect = lower value): 0.974
normalized growth (S. cerevisiae deletion strains, locus YOR290C, strain snf2, stronger effect = lower value): 0.948
normalized growth (S. cerevisiae deletion strains, locus YOR316C, strain cot1, stronger effect = lower value): 0.981
normalized growth (S. cerevisiae deletion strains, locus YPL051W, strain arl3, stronger effect = lower value): 0.983
normalized growth (S. cerevisiae deletion strains, locus YPL055C, strain LGE1, stronger effect = lower value): 1.05
normalized growth (S. cerevisiae deletion strains, locus YPL078C, strain atp4, stronger effect = lower value): 0.972
normalized growth (S. cerevisiae deletion strains, locus YPL106C, strain sse1, stronger effect = lower value): 0.966
normalized growth (S. cerevisiae deletion strains, locus YPL240C, strain hsp82, stronger effect = lower value): 0.956
normalized growth (S. cerevisiae deletion strains, locus YPL241C, strain CIN2, stronger effect = lower value): 0.989
normalized growth (S. cerevisiae deletion strains, locus YPL256C, strain CLN2, stronger effect = lower value): 0.865
normalized growth (S. cerevisiae deletion strains, locus YPR119W, strain clb2, stronger effect = lower value): 0.99
normalized growth (S. cerevisiae deletion strains, locus YPR141C, strain kar3, stronger effect = lower value): 0.965
normalized growth (S. cerevisiae deletion strains, locus YPR163C, strain tif3, stronger effect = lower value): 0.997
normalized growth (S. cerevisiae deletion strains, locus YPR167C, strain met16, stronger effect = lower value): 0.983
normalized growth (S. cerevisiae deletion strains, strain wtn01, stronger effect = lower value): 1.01
normalized growth (S. cerevisiae strains, strain wild type, stronger effect = lower value): 0.992
